# Measured values: PubChem BioAssay AID602313 (National Center for Advancing Translational Sciences (NCATS), 2012)
# The campaign covered roughly 390,000 compounds. About 760 (0.19%) were called active. Roughly 3% stayed inconclusive and do not appear here. Calls come from the whole dose curve; as a rule, active = well fitted inhibition curve with a large enough effect; inconclusive = small, poorly fitted or top-dose-only effect; inactive = flat fitted curve, though single readings scatter. The entries come from a sample that favours actives as a whole. Where a call stands in place of a potency, no number is given.
# Test: qHTS for Inhibitors of Vif-A3F Interactions: qHTS; note: nearly all actives have a fitted effect of over 65% in size
# Conditions: HeLa A3F-eYFP + Vif (tagged APOBEC3F with the HIV-1 protein that degrades it), YFP fluorescence increase; series mostly up to 46.1 µM
# Source text: The recent discovery and characterization of host restriction factors, which provide a potent defense to invading retroviruses, has provided new targets for antiviral drug development. APOBEC3G (A3G) and APOBEC3F (A3F) are potent cytidine deaminases that block HIV-1 replication; HIV-1 expresses the Vif protein, which counteracts A3G and A3F by binding to them and inducing their proteasomal degradation. The Vif-A3G and Vif-A3F interactions provide two potential targets for development of small molecules which can interfere with the ability of Vif to degrade A3G or A3F. […] To identify inhibitors that can interfere with Vif mediated degradation of A3G and A3F, we have developed Hela cell lines that stably express A3G or A3F tagged with eYFP at the C-terminal end (A3G-eYFP or A3F-eYFP, respectively) and Vif. In the absence of an inhibitor, Vif induces degradation of A3G-eYFP and A3F-eYFP, and the cells are not fluorescent. In the presence of an inhibitor, it is expected that Vif will be unable to degrade A3G-eYFP and/or A3F-eYFP, resulting in an increase in yellow fluorescence. In this assays Vif A3F was screened against the Molecular Library Small Molecule Repository (MLSMR). NIH Chemical Genomics Center [NCGC] NIH Molecular Libraries Probe Centers Network [MLPCN] MLPCN Grant: MH093245 Assay Submitter (PI): Vinay Pathak, National Cancer Institute
# 5 uL of 700 cells/well of A3F-YFP cells are dispensed into black, clear bottom plates. The plates are incubated overnight at 37 deg C. 23 nL of compounds are added by pintool. The plates are incubated overnight at 37 deg C and then read on the TTP Acumen (Ex 488/ Em 500-530).
# Potency is the fitted concentration of half-maximal effect.
row,Structure (SMILES),Potency
1,Cc1oc2ncn(CC(C)C)c(=O)c2c1C(=O)N1CCN(c2ccccc2F)CC1,inactive
2,Cc1ccc(-n2nc(CO)c(C(=O)NCCc3ccccc3)n2)cc1,inactive
3,CCOc1ccc(N(Cc2ccccc2)C(=O)c2nc(S(C)(=O)=O)ncc2Cl)cc1,inactive
4,CCOC(=O)c1c(S(=O)(=O)N2CCC(C(=O)NCc3ccccc3OC)CC2)c(C)n(C)c1C,inactive
5,CCCOC(=O)c1c(NC(=O)c2cc3nc(-c4ccc(OC)cc4)cc(C(F)(F)F)n3n2)sc2c1CCCC2,inactive
6,Cc1cccc(Cn2c(SCc3ccc(C(=O)N4CCC(C)CC4)cc3)nc3ccncc32)c1,inactive
7,NNC(=O)c1oc2nc(-c3ccccc3)cc(-c3ccco3)c2c1N,11.2 µM (active)
8,CCOCCCNC(=O)c1ccc2nc(CCc3ccccc3)oc2c1,inactive
9,CCCCN(CC)CCCNC(=O)c1nn(C)c2c1CS(=O)(=O)c1ccccc1-2,inactive
10,CCCCn1c(N)c(N(CCC(C)C)C(=O)c2ccc(COc3ccccc3)o2)c(=O)[nH]c1=O,inactive
11,CCN(CC)C(=O)CSC(Nc1cccc(F)c1)=C(C#N)C#N,10 µM (active)
12,CC(C)c1ccc(NC(=O)Cn2nnc(C(=O)NCCc3ccccc3)c2N)cc1,inactive
13,Cc1ccc(Cc2nc3ccccc3nc2SCC(=O)Nc2cccc(C(F)(F)F)c2)cc1,inactive
14,O=C(/C=C/c1ccccc1)Nc1cc(-c2nc3cc(Cl)ccc3o2)ccc1Cl,inactive
15,Cc1ccc(CSc2nc3cccnc3n2Cc2ccc(C(=O)NC3CC3)cc2)cc1,inactive
16,S=C(NN=Cc1ccccn1)Nc1ccccn1,11.2 µM (active)
17,Cc1cccc(NC(=O)Cn2nc(-c3ccc(Cl)cc3)c3ccccc3c2=O)c1,inactive
18,CCOC(=O)c1c(C)oc2nc(C)nc(N3CCN(c4ccc(OC)cc4)CC3)c12,inactive
19,Cc1cc(=O)n(CC(=O)Nc2cccc([N+](=O)[O-])c2)c(-n2nc(C)cc2C)n1,inactive
20,O=C(Nc1ccc(Br)cc1)c1cc2nc(-c3ccccc3)cc(-c3ccccc3)n2n1,inactive
21,Cc1ccc(CNC(=O)CCc2c(C)nn(-c3ccc(N4CCCC4)nn3)c2C)cc1,inactive
22,CC(C)c1ccc(NC(=O)c2cc(S(=O)(=O)N3CCc4ccccc4C3)ccc2F)cc1,inactive
23,CCn1cc2nc(SCc3cccc(F)c3)n(CCc3ccccc3)c(=O)c2n1,inactive
24,O=C(OCc1nc2ccccc2[nH]1)C1CCCCC1,inactive
25,O=C(NCC(c1ccc2c(c1)OCO2)N1CCN(c2ccccc2)CC1)C(=O)Nc1ccccc1F (stereo not given),inactive

row,Structure (SMILES),Potency
1,Fc1ccc(CSc2nc(NCc3ccccc3)c3ccccc3n2)cc1,inactive
2,O=C(NC(=S)N1CCc2ccccc21)c1ccco1,11.2 µM (active)
3,Fc1ccc(CNc2nc3ccccc3n3nnnc23)cc1,7.94 µM (active)
4,Cc1nc2c(-c3ccccc3)c(C)nn2c(C)c1CCC(=O)NCCc1ccccc1,inactive
5,O=S(=O)(c1ccc(C2CCCCC2)cc1)N1CCN(c2ccc(Cl)c(Cl)c2)CC1,inactive
6,Fc1ccc(-n2ncc3c(Nc4ccc(Oc5ccccc5)cc4)ncnc32)cc1,inactive
7,Cc1ccccc1CN1CCC(CNC(=O)c2cc3ccc4cccnc4c3[nH]2)CC1,inactive
8,Cc1ccc(Nc2c(-c3ccc(C)cc3)nc3cnccn23)cc1,inactive
9,CCCS(=O)(=O)c1ncc(Cl)c(C(=O)Nc2scc(-c3ccccc3)c2C(=O)OCC)n1,inactive
10,CCOC(=O)c1cnc2c(C)cc(Cl)cc2c1NCCc1ccc(OC)c(OC)c1,inactive
11,CCNC(=O)c1cc2n(n1)CCCN(Cc1ccc(C)cc1)C2=O,inactive
12,CC1CCC(N2CC(=O)N(CCC3=CCCCC3)C(c3ccc(F)cc3)C2=O)CC1 (stereo not given),inactive
13,CCCCOC(=O)/C(C#N)=C/c1ccc(-c2cccc(C(F)(F)F)c2)o1,inactive
14,Cc1cc(C)cc(NC(=O)CSc2nc(=O)n(CCN3CCOCC3)c3c2CCC3)c1,inactive
15,COc1cc(/C=C(\C#N)c2nc3ccccc3[nH]2)ccc1O,12.6 µM (active)
16,CCOC(=O)c1ccc(NC(=O)CC2C(=O)N(c3cccc(OC)c3)C(=O)N2C2CCCCC2)cc1 (stereo not given),inactive
17,Cc1ccc(NC(=O)CSc2nc3c([nH]c4ccccc43)c(=O)n2-c2ccccc2)c(C)c1,inactive
18,COc1cc(NC(=O)c2cc3ccc4cccnc4c3[nH]2)cc(OC)c1OC,inactive
19,Cc1ccc(NC(=O)c2oc3ccc(S(=O)(=O)N4CCCCC4)cc3c2C)cc1Cl,inactive
20,COc1cccc(/C=N/NC(=O)c2[nH]nc3c2CCc2ccccc2-3)c1O,25.1 µM (active)
21,NS(=O)(=O)c1ccc(NC(=O)COc2ccc(S(=O)(=O)NC3CCCCC3)cc2)cc1,inactive
22,CCOc1ccc(S(=O)(=O)c2cn(Cc3ccc(OC)cc3)c3ccc(F)cc3c2=O)cc1,inactive
23,O=C(Cn1nc(C(F)(F)F)c2c1CCCC2)Nc1ccc(Cl)cc1,inactive
24,O=C(NC1CC(=O)N(c2ccc(F)cc2)C1)C1CCCCC1 (stereo not given),inactive
25,Cc1cccc2cc3c(N)c(C(=O)N4CCCc5ccccc54)sc3nc12,11.2 µM (active)
